Results filed as inconclusive are left out. Entries that show only a call come without a potency. Unmarked numbers belong to inactive results. Calls of active or inactive are those of the source. Unless noted, calls come from the whole dose curve. Peptide text beside a SMILES is read from it.

Chain of Nucleoprotein (Lymphocytic choriomeningitis virus (strain Armstrong)) (P09992 whole entry, looked up): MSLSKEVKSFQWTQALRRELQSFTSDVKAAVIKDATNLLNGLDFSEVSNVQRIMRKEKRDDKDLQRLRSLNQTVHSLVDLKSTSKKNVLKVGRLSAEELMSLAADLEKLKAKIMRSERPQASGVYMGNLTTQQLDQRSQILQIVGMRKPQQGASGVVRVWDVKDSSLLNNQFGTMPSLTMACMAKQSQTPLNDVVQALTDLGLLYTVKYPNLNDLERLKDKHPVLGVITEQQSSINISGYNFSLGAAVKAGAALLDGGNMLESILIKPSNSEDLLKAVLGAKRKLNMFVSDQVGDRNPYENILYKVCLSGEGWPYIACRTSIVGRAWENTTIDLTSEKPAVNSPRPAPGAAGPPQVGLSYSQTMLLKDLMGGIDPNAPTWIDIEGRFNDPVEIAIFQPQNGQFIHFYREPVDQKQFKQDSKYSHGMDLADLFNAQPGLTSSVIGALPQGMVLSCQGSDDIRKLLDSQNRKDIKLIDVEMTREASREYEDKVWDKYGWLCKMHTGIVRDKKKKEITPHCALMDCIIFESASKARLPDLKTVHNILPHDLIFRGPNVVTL

Test system in one test: not listed separately
The experiment in a line: qHTS for Inhibitors of the Functional Ribonucleoprotein Complex (vRNP) of Lymphocytic Choriomeningitis Arenaviruses (LCMV): Viability assay - alamar blue signal for LCMV Primary Screen (AID 1347085; calls by dose curve; tested in HEK293 reporter line; note: nearly all actives have a fitted effect of over 80% in size). The conditions noted are these: alamar blue viability counter-screen, LCMV vRNP screen cells; series mostly up to 57.5 µM. (In general: qHTS replaces the single test concentration by a dilution series.)
Turning to `Cc1cn([C@@H]2O[C@H](CO)[C@@H](O)[C@H]2F)c(=O)[nH]c1=O`, the Potency result was “inactive”.

For the compound `Cc1cc(CC(=O)O)c(C)n1-c1ccc(Cl)cc1`, the Potency result is “inactive”.

With `CCCCCC[C@@H](CCC)C(=O)O`, the Potency result is “inactive”.

Consider `COc1nccnc1NS(=O)(=O)c1ccc(N)cc1`, for which the Potency result was “inactive”.

Turning to `O=S(=O)(O)c1cc(I)c(O)c2ncccc12`, the Potency result was “inactive”.

Regarding `Oc1cccc(O)c1`, the Potency entry is “inactive”.

Consider `CN(C)CCN1CCN(c2cccc(Cl)c2)C1=O`, for which the Potency entry is “inactive”.

For the compound `Cc1cccc(C)c1NC(=O)CN(CC(=O)O)CC(=O)O`, the Potency result was “inactive”.

As for `CCCCNC(=O)NS(=O)(=O)c1ccc(N)cc1`, the Potency result was “inactive”.

On to `NC[C@H]1O[C@H](O[C@H]2[C@H](O[C@@H]3O[C@H](CO)[C@@H](O)[C@H]3O)C(O)[C@H](N)C[C@@H]2N)[C@H](N)[C@@H](O)[C@@H]1O` (stereo partly specified), for which the activity change, negative = lower viability was -0.301% [at 11.5 µM].

With `CC(=O)[C@@]1(O)CC[C@H]2[C@@H]3C[C@H](C)C4=CC(=O)C=C[C@]4(C)[C@@]3(F)[C@@H](O)C[C@@]21C`, the Potency result was “inactive”.

Turning to `CCCCCCCCCCCCCCCC(=O)O`, the Potency result is “inactive”.

Consider `CO[C@@H]1[C@@H](OC(N)=O)[C@@H](O)[C@H](Oc2ccc3c(O)c(NC(=O)c4ccc(O)c(CC=C(C)C)c4)c(=O)oc3c2C)OC1(C)C`, for which the Potency result is “inactive”.

Regarding `Cc1cc(C)c(NC(=O)CN(CC(=O)O)CC(=O)O)c(C)c1Br`, the Potency result is “inactive”.

Turning to `CC(C(=O)O)c1ccc(/C=C2\CCCCC2=O)cc1` (stereo unspecified), the Potency entry is “inactive”.

As for `N=C(N)N`, the Potency result was “inactive”.

`Cc1ccc(O)c2ncccc12`: the Potency entry was “inactive”.

Regarding `NS(=O)(=O)c1cc(C(=O)NN2C[C@H]3[C@H]4CCC(C4)[C@H]3C2)ccc1Cl`, the Potency result was “inactive”.

As for `CN1[C@@H]2CCC[C@@H]1CC(NC(=O)c1nn(C)c3ccccc13)C2` (stereo partly specified), the Potency result was “inactive”.

`CCOc1nc2cccc(C(=O)O)c2n1Cc1ccc(-c2ccccc2-c2nn[nH]n2)cc1`: the Potency entry is “inactive”.

Take `CC[N+](C)(CC)CCOC(=O)C1c2ccccc2Oc2ccccc21`: the Potency result was “inactive”.

Turning to `Cc1ccc(C(C)C)c(O)c1`, the Potency result was “inactive”.

Consider `CC12CCC(CC1)C(C)(C)O2`, for which the Potency entry was “inactive”.

On to `Nc1ccc(O)cc1`, for which the Potency entry was “inactive”.

Regarding `NCCCCCC(=O)O`, the Potency entry is “inactive”.

On to `OCCN1CCN(CC/C=C2/c3ccccc3Sc3ccc(C(F)(F)F)cc32)CC1`, for which the Potency entry was “inactive”.

In the case of `CN1C(C(=O)Nc2ccccn2)=C(O)c2ccccc2S1(=O)=O`, the Potency entry was “inactive”.

Turning to `CSCC[C@H](NC(=O)[C@H](Cc1c[nH]c2ccccc12)NC(=O)CCNC(=O)OC(C)(C)C)C(=O)N[C@@H](CC(=O)O)C(=O)N[C@@H](Cc1ccccc1)C(N)=O`, the Potency result is “inactive”.

`C[C@H]1O[C@@H](n2cc(F)c(=O)[nH]c2=O)[C@H](O)[C@@H]1O`: the Potency entry is “inactive”.

As for `O=C(O)c1cc(O)c(O)c(O)c1`, the Potency result is “inactive”.

Regarding `OC[C@H]1O[C@@H](n2cnc3c2NC=NC[C@H]3O)C[C@@H]1O`, the Potency entry was “inactive”.

For `CCNC(=O)[C@@H]1CCCN1C(=O)[C@H](CCCN=C(N)N)NC(=O)[C@H](CC(C)C)NC(=O)CNC(=O)[C@H](Cc1ccc(O)cc1)NC(=O)[C@H](CO)NC(=O)[C@H](Cc1c[nH]c2ccccc12)NC(=O)[C@H](Cc1cnc[nH]1)NC(=O)[C@@H]1CCC(=O)N1` (HELM PEPTIDE1{[Glp].H.W.S.Y.G.L.R.P.[CCN[*:1]]}$$$$V2.0), the Potency entry was “inactive”.

For `O=c1[nH]c(=O)n([C@H]2O[C@H](CO)[C@@H](O)[C@@H]2O)cc1/C=C\Br`, the Potency entry is “inactive”.

For the compound `CC[C@H](C)[C@H](N)C(=O)O`, the Potency result is “inactive”.

`O=C(O)CCCC[P+](c1ccccc1)(c1ccccc1)c1ccccc1`: the Potency entry is “inactive”.

Regarding `CN(C)CCc1c[nH]c2ccc(Cn3cncn3)cc12`, the Potency result was “inactive”.

Regarding `N#CC1(c2ccc(F)cc2)CCC(=O)CC1`, the Potency result is “inactive”.

As for `CCCCCCCCCCC[C@@H](C[C@@H]1OC(=O)[C@H]1CCCCCC)OC(=O)[C@H](CC(C)C)NC=O`, the Potency entry is “inactive”.

The next test addresses Nucleoprotein (Lymphocytic choriomeningitis virus (strain Armstrong)) (UniProt P09992). The experiment in a line: qHTS for Inhibitors of the Functional Ribonucleoprotein Complex (vRNP) of Lymphocytic Choriomeningitis Arenaviruses (LCMV): LCMV Primary Screen - GLuc reporter signal (AID 1347086). Note: nearly all actives have a fitted effect of over 70% in size. The conditions noted are these: LCMV minigenome vRNP cell assay, Gaussia luciferase reporter; series mostly up to 57.5 µM.
Consider `Cc1cn([C@@H]2O[C@H](CO)[C@@H](O)[C@H]2F)c(=O)[nH]c1=O`, for which the Potency result was “inactive”.

For `Cc1cc(CC(=O)O)c(C)n1-c1ccc(Cl)cc1`, the Potency entry is “inactive”.

On to `CCCCCC[C@@H](CCC)C(=O)O`, for which the Potency result is “inactive”.

`COc1nccnc1NS(=O)(=O)c1ccc(N)cc1`: the Potency entry is “inactive”.

Consider `O=S(=O)(O)c1cc(I)c(O)c2ncccc12`, for which the Potency entry was “inactive”.

`Oc1cccc(O)c1`: the Potency entry is “inactive”.

As to `CN(C)CCN1CCN(c2cccc(Cl)c2)C1=O`, the Potency entry is “inactive”.

Turning to `Cc1cccc(C)c1NC(=O)CN(CC(=O)O)CC(=O)O`, the Potency result was “inactive”.

`CCCCNC(=O)NS(=O)(=O)c1ccc(N)cc1`: the Potency entry was “inactive”.

With `NC[C@H]1O[C@H](O[C@H]2[C@H](O[C@@H]3O[C@H](CO)[C@@H](O)[C@H]3O)C(O)[C@H](N)C[C@@H]2N)[C@H](N)[C@@H](O)[C@@H]1O` (stereo partly specified), the activity change, negative = inhibition was 40.8% [at 11.5 µM].

For `CC(=O)[C@@]1(O)CC[C@H]2[C@@H]3C[C@H](C)C4=CC(=O)C=C[C@]4(C)[C@@]3(F)[C@@H](O)C[C@@]21C`, the Potency entry was “inactive”.

As for `CCCCCCCCCCCCCCCC(=O)O`, the Potency result was “inactive”.

Turning to `CO[C@@H]1[C@@H](OC(N)=O)[C@@H](O)[C@H](Oc2ccc3c(O)c(NC(=O)c4ccc(O)c(CC=C(C)C)c4)c(=O)oc3c2C)OC1(C)C`, the Potency entry was “inactive”.

Consider `Cc1cc(C)c(NC(=O)CN(CC(=O)O)CC(=O)O)c(C)c1Br`, for which the Potency entry was “inactive”.

Consider `CC(C(=O)O)c1ccc(/C=C2\CCCCC2=O)cc1` (stereo unspecified), for which the Potency entry is “inactive”.

Regarding `N=C(N)N`, the Potency entry is “inactive”.

In the case of `Cc1ccc(O)c2ncccc12`, the Potency entry is “inactive”.

Turning to `NS(=O)(=O)c1cc(C(=O)NN2C[C@H]3[C@H]4CCC(C4)[C@H]3C2)ccc1Cl`, the Potency result was “inactive”.

As to `CN1[C@@H]2CCC[C@@H]1CC(NC(=O)c1nn(C)c3ccccc13)C2` (stereo partly specified), the Potency entry is “inactive”.

`CCOc1nc2cccc(C(=O)O)c2n1Cc1ccc(-c2ccccc2-c2nn[nH]n2)cc1`: the Potency result was “inactive”.

`CC[N+](C)(CC)CCOC(=O)C1c2ccccc2Oc2ccccc21`: the Potency entry was “inactive”.

As to `Cc1ccc(C(C)C)c(O)c1`, the Potency entry is “inactive”.

As for `CC12CCC(CC1)C(C)(C)O2`, the Potency result was “inactive”.

With `Nc1ccc(O)cc1`, the Potency entry is “inactive”.

Turning to `NCCCCCC(=O)O`, the Potency result was “inactive”.

For the compound `OCCN1CCN(CC/C=C2/c3ccccc3Sc3ccc(C(F)(F)F)cc32)CC1`, the Potency entry was “inactive”.

For `CN1C(C(=O)Nc2ccccn2)=C(O)c2ccccc2S1(=O)=O`, the Potency result was “inactive”.

For the compound `CSCC[C@H](NC(=O)[C@H](Cc1c[nH]c2ccccc12)NC(=O)CCNC(=O)OC(C)(C)C)C(=O)N[C@@H](CC(=O)O)C(=O)N[C@@H](Cc1ccccc1)C(N)=O`, the Potency entry was “inactive”.

Turning to `C[C@H]1O[C@@H](n2cc(F)c(=O)[nH]c2=O)[C@H](O)[C@@H]1O`, the Potency result is “inactive”.

`O=C(O)c1cc(O)c(O)c(O)c1`: the Potency entry is “inactive”.

For `OC[C@H]1O[C@@H](n2cnc3c2NC=NC[C@H]3O)C[C@@H]1O`, the Potency result is “inactive”.

For `CCNC(=O)[C@@H]1CCCN1C(=O)[C@H](CCCN=C(N)N)NC(=O)[C@H](CC(C)C)NC(=O)CNC(=O)[C@H](Cc1ccc(O)cc1)NC(=O)[C@H](CO)NC(=O)[C@H](Cc1c[nH]c2ccccc12)NC(=O)[C@H](Cc1cnc[nH]1)NC(=O)[C@@H]1CCC(=O)N1` (HELM PEPTIDE1{[Glp].H.W.S.Y.G.L.R.P.[CCN[*:1]]}$$$$V2.0), the Potency result is “inactive”.

Regarding `O=c1[nH]c(=O)n([C@H]2O[C@H](CO)[C@@H](O)[C@@H]2O)cc1/C=C\Br`, the Potency result is “inactive”.

For the compound `CC[C@H](C)[C@H](N)C(=O)O`, the Potency result was “inactive”.

Turning to `O=C(O)CCCC[P+](c1ccccc1)(c1ccccc1)c1ccccc1`, the Potency result is “inactive”.

As for `CN(C)CCc1c[nH]c2ccc(Cn3cncn3)cc12`, the Potency entry is “inactive”.

Regarding `N#CC1(c2ccc(F)cc2)CCC(=O)CC1`, the Potency result is “inactive”.

`CCCCCCCCCCC[C@@H](C[C@@H]1OC(=O)[C@H]1CCCCCC)OC(=O)[C@H](CC(C)C)NC=O`: the Potency entry is “inactive”.
